# PubChem BioAssay AID1159580 (chemical genetic matrix, 2015)
# In all, about 5,500 compounds went through this assay and about 2,000 (36%) were called active. Inconclusive results (about 18%) are left out. Some of the results follow. A number with no mark means an inactive call. Rule as the data show it: active = normalized growth mostly below about 0.91 (no sharp cut-off); inconclusive = no clear call, values can overlap the other calls; inactive = mostly above about 0.92.
# Assay: chemical genetic growth profiling, strain panel (AID 1159580);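 also: tested at 20 µM; growth read once vehicle control cultures reached saturation at 30 °C; 1 = growth at the plate median or of vehicle wells; lower values mean less growth of the strain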
# Conditions: growth OD
compound,measurement,setting,value
O=C(O)CN(CC(=O)O)Cc1cc2c(-c3ccccc3C(=O)O)c3cc(CN(CC(=O)O)CC(=O)O)c(=O)cc-3oc2cc1O,normalized growth,"S. cerevisiae deletion strains, locus YJR043C, strain POL32, active compounds read low",1.01
same,normalized growth,"S. cerevisiae deletion strains, locus YJR075W, strain HOC1, active compounds read low",1.03
same,normalized growth,"S. cerevisiae deletion strains, locus YKL009W, strain mrt4, active compounds read low",1.02
same,normalized growth,"S. cerevisiae deletion strains, locus YKL068W, active compounds read low",1.01
same,normalized growth,"S. cerevisiae deletion strains, locus YKL085W, strain MDH1 (second series), active compounds read low",1.01
same,normalized growth,"S. cerevisiae deletion strains, locus YKL085W, strain MDH1, active compounds read low",1.01
same,normalized growth,"S. cerevisiae deletion strains, locus YKL160W, strain elf1, active compounds read low",0.96
same,normalized growth,"S. cerevisiae deletion strains, locus YKL190W, strain CNB1, active compounds read low",1.01
same,normalized growth,"S. cerevisiae deletion strains, locus YKR001C, strain vps1, active compounds read low",1.02
same,normalized growth,"S. cerevisiae deletion strains, locus YKR026C, strain gcn3, active compounds read low",0.986
same,normalized growth,"S. cerevisiae deletion strains, locus YKR091W, strain srl3, active compounds read low",0.965
same,normalized growth,"S. cerevisiae deletion strains, locus YLL001W, strain dnm1, active compounds read low",0.984
same,normalized growth,"S. cerevisiae deletion strains, locus YLL026W, active compounds read low",0.987
same,normalized growth,"S. cerevisiae deletion strains, locus YLL041C, strain sdh2, active compounds read low",0.974
same,normalized growth,"S. cerevisiae deletion strains, locus YLR027C, strain aat2, active compounds read low",0.969
same,normalized growth,"S. cerevisiae deletion strains, locus YLR039C, strain RIC1, active compounds read low",1.05
same,normalized growth,"S. cerevisiae deletion strains, locus YLR058C, strain SHM2, active compounds read low",1
same,normalized growth,"S. cerevisiae deletion strains, locus YLR102C, strain apc9, active compounds read low",1.03
same,normalized growth,"S. cerevisiae deletion strains, locus YLR221C, strain rsa3, active compounds read low",0.984
same,normalized growth,"S. cerevisiae deletion strains, locus YLR258W, strain gsy2, active compounds read low",0.967
same,normalized growth,"S. cerevisiae deletion strains, locus YLR262C, strain YPT6 (second series), active compounds read low",0.817 (active)
same,normalized growth,"S. cerevisiae deletion strains, locus YLR262C, strain YPT6, active compounds read low",1.06
same,normalized growth,"S. cerevisiae deletion strains, locus YLR268W, strain sec22, active compounds read low",1.01
same,normalized growth,"S. cerevisiae deletion strains, locus YLR320W, strain mms22, active compounds read low",0.973
same,normalized growth,"S. cerevisiae deletion strains, locus YLR330W, strain CHS5, active compounds read low",1.01
same,normalized growth,"S. cerevisiae deletion strains, locus YLR342W, strain FKS1 (second series), active compounds read low",1
same,normalized growth,"S. cerevisiae deletion strains, locus YLR342W, strain FKS1, active compounds read low",0.964
same,normalized growth,"S. cerevisiae deletion strains, locus YLR357W, strain rsc2, active compounds read low",0.896
same,normalized growth,"S. cerevisiae deletion strains, locus YLR370C, strain arc18, active compounds read low",0.964
same,normalized growth,"S. cerevisiae deletion strains, locus YLR371W, strain rom2, active compounds read low",1.02
same,normalized growth,"S. cerevisiae deletion strains, locus YLR384C, strain iki3, active compounds read low",0.973
same,normalized growth,"S. cerevisiae deletion strains, locus YLR418C, strain cdc73, active compounds read low",1.03
same,normalized growth,"S. cerevisiae deletion strains, locus YML016C, strain PPZ1, active compounds read low",1.01
same,normalized growth,"S. cerevisiae deletion strains, locus YML032C, strain rad52, active compounds read low",1.03
same,normalized growth,"S. cerevisiae deletion strains, locus YML120C, strain ndi1, active compounds read low",0.968
same,normalized growth,"S. cerevisiae deletion strains, locus YML124C, strain tub3, active compounds read low",1.02
same,normalized growth,"S. cerevisiae deletion strains, locus YMR058W, strain fet3, active compounds read low",0.466 (active)
same,normalized growth,"S. cerevisiae deletion strains, locus YMR078C, strain ctf18, active compounds read low",1.03
same,normalized growth,"S. cerevisiae deletion strains, locus YMR125W, strain sto1, active compounds read low",1.01
same,normalized growth,"S. cerevisiae deletion strains, locus YMR129W, active compounds read low",0.964
same,normalized growth,"S. cerevisiae deletion strains, locus YMR205C, strain PFK2, active compounds read low",0.989
same,normalized growth,"S. cerevisiae deletion strains, locus YMR223W, strain ubp8, active compounds read low",1
same,normalized growth,"S. cerevisiae deletion strains, locus YMR231W, strain pep5, active compounds read low",0.942
same,normalized growth,"S. cerevisiae deletion strains, locus YMR263W, strain SAP30, active compounds read low",1.02
same,normalized growth,"S. cerevisiae deletion strains, locus YMR307W, strain GAS1, active compounds read low",0.947
same,normalized growth,"S. cerevisiae deletion strains, locus YNL067W, strain RPL9B, active compounds read low",1.03
same,normalized growth,"S. cerevisiae deletion strains, locus YNL071W, strain lat1, active compounds read low",0.973
same,normalized growth,"S. cerevisiae deletion strains, locus YNL128W, strain TEP1, active compounds read low",0.96
same,normalized growth,"S. cerevisiae deletion strains, locus YNL153C, strain GIM3, active compounds read low",0.998
same,normalized growth,"S. cerevisiae deletion strains, locus YNL209W, strain ssb2, active compounds read low",0.911 (active)
same,normalized growth,"S. cerevisiae deletion strains, locus YNL233W, strain BNI4, active compounds read low",0.994
same,normalized growth,"S. cerevisiae deletion strains, locus YNL248C, strain rpa49, active compounds read low",1.02
same,normalized growth,"S. cerevisiae deletion strains, locus YNL250W, strain rad50, active compounds read low",1.01
same,normalized growth,"S. cerevisiae deletion strains, locus YNL271C, strain bni1, active compounds read low",1.01
same,normalized growth,"S. cerevisiae deletion strains, locus YNL298W, strain CLA4, active compounds read low",1.04
same,normalized growth,"S. cerevisiae deletion strains, locus YNL307C, strain MCK1, active compounds read low",1.03
same,normalized growth,"S. cerevisiae deletion strains, locus YNL322C, strain KRE1 (second series), active compounds read low",0.967
same,normalized growth,"S. cerevisiae deletion strains, locus YNL322C, strain KRE1, active compounds read low",1.01
same,normalized growth,"S. cerevisiae deletion strains, locus YNR049C, strain mso1, active compounds read low",0.956
same,normalized growth,"S. cerevisiae deletion strains, locus YNR052C, strain pop2, active compounds read low",1.02
same,normalized growth,"S. cerevisiae deletion strains, locus YOL006C, strain TOP1, active compounds read low",1
same,normalized growth,"S. cerevisiae deletion strains, locus YOL012C, strain htz1",1.12
same,normalized growth,"S. cerevisiae deletion strains, locus YOL147C, strain pex11, active compounds read low",1.02
same,normalized growth,"S. cerevisiae deletion strains, locus YOR001W, strain rrp6, active compounds read low",0.939
same,normalized growth,"S. cerevisiae deletion strains, locus YOR061W, strain CKA2, active compounds read low",1
same,normalized growth,"S. cerevisiae deletion strains, locus YOR069W, strain VPS5, active compounds read low",1.01
same,normalized growth,"S. cerevisiae deletion strains, locus YOR070C, strain gyp1, active compounds read low",0.986
same,normalized growth,"S. cerevisiae deletion strains, locus YOR080W, strain dia2, active compounds read low",0.947
same,normalized growth,"S. cerevisiae deletion strains, locus YOR083W, strain WHI5, active compounds read low",0.958
same,normalized growth,"S. cerevisiae deletion strains, locus YOR106W, strain vam3, active compounds read low",0.773 (active)
same,normalized growth,"S. cerevisiae deletion strains, locus YOR136W, strain idh2, active compounds read low",1.02
same,normalized growth,"S. cerevisiae deletion strains, locus YOR144C, strain elg1, active compounds read low",1.02
same,normalized growth,"S. cerevisiae deletion strains, locus YOR184W, strain ser1, active compounds read low",1.03
same,normalized growth,"S. cerevisiae deletion strains, locus YOR265W, strain rbl2, active compounds read low",0.984
same,normalized growth,"S. cerevisiae deletion strains, locus YOR270C, strain vph1, active compounds read low",0.764 (active)
same,normalized growth,"S. cerevisiae deletion strains, locus YOR290C, strain snf2, active compounds read low",0.904
same,normalized growth,"S. cerevisiae deletion strains, locus YOR316C, strain cot1, active compounds read low",1.02
same,normalized growth,"S. cerevisiae deletion strains, locus YPL051W, strain arl3, active compounds read low",0.867 (active)
same,normalized growth,"S. cerevisiae deletion strains, locus YPL055C, strain LGE1, active compounds read low",0.974
same,normalized growth,"S. cerevisiae deletion strains, locus YPL078C, strain atp4, active compounds read low",0.939
same,normalized growth,"S. cerevisiae deletion strains, locus YPL106C, strain sse1, active compounds read low",0.87
same,normalized growth,"S. cerevisiae deletion strains, locus YPL240C, strain hsp82, active compounds read low",0.971
same,normalized growth,"S. cerevisiae deletion strains, locus YPL241C, strain CIN2, active compounds read low",0.987
same,normalized growth,"S. cerevisiae deletion strains, locus YPR119W, strain clb2, active compounds read low",1.02
same,normalized growth,"S. cerevisiae deletion strains, locus YPR141C, strain kar3, active compounds read low",1.02
same,normalized growth,"S. cerevisiae deletion strains, locus YPR163C, strain tif3, active compounds read low",1.01
same,normalized growth,"S. cerevisiae deletion strains, locus YPR167C, strain met16, active compounds read low",1.03
same,normalized growth,"S. cerevisiae deletion strains, strain wtn01, active compounds read low",1.01
same,normalized growth,"S. cerevisiae strains, strain wild type, active compounds read low",0.999
